In the supplement of paper PMC8728848:
This is one part of a sample in which the strongest signals are shown more often than they occur.

B1: RegIIIgamma (Mus musculus), O09049 (protein)
chain: MLPRITITIMSWMLLSCLMLLSQVQGEVAKKDAPSSRSSCPKGSRAYGSYCYALFSVSKNWYDADMACQKRPSGHLVSVLSGAEASFLSSMIKSSGNSGQYVWIGLHDPTLGYEPNRGGWEWSNADVMNYINWETNPSSSSGNHCGTLSRASGFLKWRENYCNLELPYVCKFKA
B2: AT1G73650(15) (Arabidopsis thaliana), F4HRY1 (protein)
chain: MGTVLDSHFLALTAIVTVIYQFIFFVITALFKFDQVTDFAGSTNFVILAVLTLVLKASWHFRQIVLTLLVVVWGLRLGIFLLMETRILQWGEDRRFDEQRGNIVRLIIFWTLQAVWVWTVSLPLTLVNASDGGGSLKPADVIGWTMETWVFGFLIEAAADQQKLSFKNSPENRGKWCDVGVWKYSRHPNYFGEMETLLWWGIFVAASPVLEGAEYLVIFGPLFLTLLLLFVSGIPLLEASADKKHGNSGAYRSYKKTTSPLILFPRGVYGNLPGWFKTVFLFEFPFYSRNLPQEGRLQNSKEKEVKDD

Legend:
Assay in all cases: glycan array binding signal (z-score within array); higher = stronger binding
Settings in all cases: glycan notation: IUPAC condensed, linker removed
[1] = molecular target: Fuc(a1-2)Gal(b1-4)GlcNAc(b1-3)Gal(b1-4)GlcNAc(b1-3)Gal(b1-4)GlcNAc
Summary of the method: (§1)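 The binding signal is a Z-score computed within each array and averaged over linkers. Arrays of the same protein sequence at different concentrations or buffers were also averaged together. Data originate from 3228 arrays in the Consortium for Functional Glycomics database, kept only where the protein sequence was available.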

[2] = molecular target: Fuc(a1-2)[GalNAc(a1-3)]Gal
Summary of the method: as §1

[3] = molecular target: Gal(a1-3)[Gal(a1-4)]Gal(b1-4)GlcNAc
Summary of the method: as §1

[4] = molecular target: Gal(b1-4)GalNAc(a1-3)[Fuc(a1-2)]Gal(b1-4)GlcNAc
Summary of the method: as §1

[5] = molecular target: Gal3S(b1-3)GalNAc
Summary of the method: as §1

[6] = molecular target: Gal3S(b1-4)GlcNAc
Summary of the method: as §1

[7] = molecular target: Gal4S(b1-4)GlcNAc
Summary of the method: as §1

[8] = molecular target: GlcNAc(b1-4)GlcNAc(b1-4)GlcNAc
Summary of the method: as §1

[9] = molecular target: Man(a1-2)Man(a1-6)[Man(a1-3)]Man(a1-6)[Man(a1-2)Man(a1-2)Man(a1-3)]Man(b1-4)GlcNAc(b1-4)GlcNAc
Summary of the method: as §1

[10] = molecular target: Neu5Ac(a2-8)Neu5Ac(a2-3)[GalNAc(b1-4)]Gal(b1-4)Glc
Summary of the method: as §1

[11] = molecular target: Neu5Ac(a2-8)Neu5Ac(a2-8)Neu5Ac(a2-3)Gal(b1-4)Glc
Summary of the method: as §1

[12] = molecular target: Neu5Gc(a2-3)Gal(b1-4)Glc
Summary of the method: as §1

[13] = molecular target: Fuc(a1-2)Gal(b1-4)GlcNAc(b1-3)[Fuc(a1-2)Gal(b1-4)GlcNAc(b1-6)]GalNAc
Summary of the method: as §1

[14] = molecular target: Fuc(a1-2)Gal(b1-4)[Fuc(a1-3)]GlcNAc(b1-3)Gal(b1-4)[Fuc(a1-3)]GlcNAc(b1-3)Gal(b1-4)[Fuc(a1-3)]GlcNAc
Summary of the method: as §1

[15] = molecular target: Fuc(a1-2)[Gal(a1-3)]Gal(b1-4)[Fuc(a1-3)]GlcNAc
Summary of the method: as §1

[16] = molecular target: Fuc(a1-2)[GalNAc(a1-3)]Gal(b1-3)GlcNAc(b1-3)GalNAc
Summary of the method: as §1

[17] = molecular target: Fuc(a1-2)[GalNAc(a1-3)]Gal(b1-4)Glc
Summary of the method: as §1

[18] = molecular target: Fuc(a1-2)[GalNAc(a1-3)]Gal(b1-4)GlcNAc(b1-3)[Fuc(a1-2)[GalNAc(a1-3)]Gal(b1-4)GlcNAc(b1-6)]GalNAc
Summary of the method: as §1

[19] = molecular target: Fuc(a1-3)[Gal(b1-4)]Glc6S
Summary of the method: as §1

[20] = molecular target: Fuc(a1-3)[Gal3S(b1-4)]GlcNAc
Summary of the method: as §1

[21] = molecular target: Fuc(a1-3)[GalNAc(b1-4)]GlcNAc6S
Summary of the method: as §1

[22] = molecular target: Gal(a1-3)Gal(b1-4)Glc
Summary of the method: as §1

[23] = molecular target: Gal(a1-3)Gal(b1-4)GlcNAc(b1-6)GalNAc
Summary of the method: as §1

[24] = molecular target: Gal(b1-3)GalNAc(b1-4)Gal(b1-4)Glc
Summary of the method: as §1

[25] = molecular target: Gal(b1-3)GlcNAc(b1-2)Man(a1-3)[GlcNAc(b1-4)][Gal(b1-3)GlcNAc(b1-2)Man(a1-6)]Man(b1-4)GlcNAc(b1-4)GlcNAc
Summary of the method: as §1

[26] = molecular target: Gal(b1-3)[Fuc(a1-4)]GlcNAc(b1-3)Gal(b1-4)[Fuc(a1-3)]GlcNAc
Summary of the method: as §1

[27] = molecular target: Gal(b1-4)Glc6S
Summary of the method: as §1

[28] = molecular target: Gal(b1-4)GlcNAc(b1-2)Man(a1-6)[Man(a1-3)]Man(b1-4)GlcNAc(b1-4)GlcNAc
Summary of the method: as §1

[29] = molecular target: Gal(b1-4)GlcNAc(b1-2)[Gal(b1-4)GlcNAc(b1-6)]Man(a1-6)[Gal(b1-4)GlcNAc(b1-2)Man(a1-3)]Man(b1-4)GlcNAc(b1-4)[Fuc(a1-6)]GlcNAc
Summary of the method: as §1

[30] = molecular target: Gal(b1-4)GlcNAc(b1-2)[Gal(b1-4)GlcNAc(b1-6)]Man(a1-6)[GlcNAc(b1-4)][Gal(b1-4)GlcNAc(b1-2)Man(a1-3)]Man(b1-4)GlcNAc(b1-4)GlcNAc
Summary of the method: as §1

[31] = molecular target: Gal(b1-4)GlcNAc(b1-3)Gal(b1-4)GlcNAc(b1-3)Gal(b1-4)GlcNAc(b1-3)Gal(b1-4)GlcNAc(b1-2)[Gal(b1-4)GlcNAc(b1-3)Gal(b1-4)GlcNAc(b1-3)Gal(b1-4)GlcNAc(b1-3)Gal(b1-4)GlcNAc(b1-6)]Man(a1-6)[Gal(b1-4)GlcNAc(b1-3)Gal(b1-4)GlcNAc(b1-3)Gal(b1-4)GlcNAc(b1-3)Gal(b1-4)GlcNAc(b1-2)Man(a1-3)]Man(b1-4)GlcNAc(b1-4)[Fuc(a1-6)]GlcNAc
Summary of the method: as §1

[32] = molecular target: Gal3S(b1-4)[Fuc(a1-3)]GlcNAc6S
Summary of the method: as §1

[33] = molecular target: Gal3S6S(b1-4)GlcNAc6S
Summary of the method: as §1

[34] = molecular target: Gal4S6S(b1-4)GlcNAc
Summary of the method: as §1

[35] = molecular target: Gal6S(b1-3)GlcNAc6S
Summary of the method: as §1

[36] = molecular target: GalNAc(b1-4)GlcNAc
Summary of the method: as §1

[37] = molecular target: GalNAc(b1-4)GlcNAc6S
Summary of the method: as §1

[38] = molecular target: GalNAc6S(b1-4)GlcNAc
Summary of the method: as §1

[39] = molecular target: GlcNAc(b1-2)Man(a1-3)[GlcNAc(b1-2)Man(a1-6)]Man(b1-4)GlcNAc(b1-4)GlcNAc
Summary of the method: as §1

Binder	glycan array binding signal (z-score) [1]	glycan array binding signal (z-score) [2]	glycan array binding signal (z-score) [3]	glycan array binding signal (z-score) [4]	glycan array binding signal (z-score) [5]	glycan array binding signal (z-score) [6]	glycan array binding signal (z-score) [7]	glycan array binding signal (z-score) [8]	glycan array binding signal (z-score) [9]	glycan array binding signal (z-score) [10]	glycan array binding signal (z-score) [11]	glycan array binding signal (z-score) [12]	glycan array binding signal (z-score) [13]	glycan array binding signal (z-score) [14]	glycan array binding signal (z-score) [15]	glycan array binding signal (z-score) [16]	glycan array binding signal (z-score) [17]	glycan array binding signal (z-score) [18]	glycan array binding signal (z-score) [19]	glycan array binding signal (z-score) [20]	glycan array binding signal (z-score) [21]	glycan array binding signal (z-score) [22]	glycan array binding signal (z-score) [23]	glycan array binding signal (z-score) [24]	glycan array binding signal (z-score) [25]	glycan array binding signal (z-score) [26]	glycan array binding signal (z-score) [27]	glycan array binding signal (z-score) [28]	glycan array binding signal (z-score) [29]	glycan array binding signal (z-score) [30]	glycan array binding signal (z-score) [31]	glycan array binding signal (z-score) [32]	glycan array binding signal (z-score) [33]	glycan array binding signal (z-score) [34]	glycan array binding signal (z-score) [35]	glycan array binding signal (z-score) [36]	glycan array binding signal (z-score) [37]	glycan array binding signal (z-score) [38]	glycan array binding signal (z-score) [39]
B1	0.632	-0.258	0.491	-0.228	-0.134	-0.128	1.17	-0.185	-0.06	-0.133	-0.163	-0.148	–	–	–	–	–	–	–	–	–	–	–	–	–	–	–	–	–	–	–	–	–	–	–	–	–	–	–
B2	–	–	3.43	-0.354	–	–	-0.333	–	–	–	–	–	2.33	-0.048	-0.438	0.226	-0.567	-0.573	2.65	3.17	-0.217	3.4	-0.542	3.21	-0.213	-0.287	2.95	-0.586	1.65	-0.494	-0.173	1.88	0.919	-0.444	-0.282	4.01	-0.402	0.513	-0.569
